Assay results as given in PubChem BioAssay AID1159580 (chemical genetic matrix, 2015).
The campaign covered roughly 5,500 compounds. About 2,000 (36%) were called active. Roughly 18% stayed inconclusive and do not appear here. No stated cut-off is given here; in the data, active means normalized growth mostly below about 0.91 (no sharp cut-off); inconclusive means no clear call, values can overlap the other calls; inactive means mostly above about 0.92. Some of the results follow.

Experiment: chemical genetic growth profiling, strain panel (AID 1159580);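 further: tested at 20 µM; growth read once vehicle control cultures reached saturation at 30 °C; 1 = growth at the plate median or of vehicle wells; lower values mean less growth of the strain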
Conditions: growth OD

Measured: normalized growth

C[CH2][Hg][S]c1ccccc1C(=O)O
active: S. cerevisiae deletion strains, locus YJR075W, strain HOC1, hits give low values 0.0601 | S. cerevisiae deletion strains, locus YKL009W, strain mrt4, hits give low values 0.078 | S. cerevisiae deletion strains, locus YKL068W, hits give low values 0.0532 | S. cerevisiae deletion strains, locus YKL085W, strain MDH1 (second series), hits give low values 0.0507 | S. cerevisiae deletion strains, locus YKL085W, strain MDH1, hits give low values 0.0507 | S. cerevisiae deletion strains, locus YKL160W, strain elf1, hits give low values 0.0622 | S. cerevisiae deletion strains, locus YKL190W, strain CNB1, hits give low values 0.0466 | S. cerevisiae deletion strains, locus YKR001C, strain vps1, hits give low values 0.0606 | S. cerevisiae deletion strains, locus YKR026C, strain gcn3, hits give low values 0.0601 | S. cerevisiae deletion strains, locus YKR091W, strain srl3, hits give low values 0.0575 | S. cerevisiae deletion strains, locus YLL001W, strain dnm1, hits give low values 0.058 | S. cerevisiae deletion strains, locus YLL026W, hits give low values 0.0549 | S. cerevisiae deletion strains, locus YLL041C, strain sdh2, hits give low values 0.0553 | S. cerevisiae deletion strains, locus YLR027C, strain aat2, hits give low values 0.0538 | S. cerevisiae deletion strains, locus YLR039C, strain RIC1, hits give low values 0.0815 | S. cerevisiae deletion strains, locus YLR058C, strain SHM2, hits give low values 0.0473 | S. cerevisiae deletion strains, locus YLR102C, strain apc9, hits give low values 0.0603 | S. cerevisiae deletion strains, locus YLR113W, strain HOG1, hits give low values 0.153 | S. cerevisiae deletion strains, locus YLR221C, strain rsa3, hits give low values 0.0597 | S. cerevisiae deletion strains, locus YLR258W, strain gsy2, hits give low values 0.0592 | S. cerevisiae deletion strains, locus YLR262C, strain YPT6 (second series), hits give low values 0.0742 | S. cerevisiae deletion strains, locus YLR262C, strain YPT6, hits give low values 0.105 | S. cerevisiae deletion strains, locus YLR268W, strain sec22, hits give low values 0.0621 | S. cerevisiae deletion strains, locus YLR320W, strain mms22, hits give low values 0.0814 | S. cerevisiae deletion strains, locus YLR330W, strain CHS5, hits give low values 0.0525 | S. cerevisiae deletion strains, locus YLR342W, strain FKS1 (second series), hits give low values 0.0638 | S. cerevisiae deletion strains, locus YLR342W, strain FKS1, hits give low values 0.0616 | S. cerevisiae deletion strains, locus YLR357W, strain rsc2, hits give low values 0.112 | S. cerevisiae deletion strains, locus YLR370C, strain arc18, hits give low values 0.0588 | S. cerevisiae deletion strains, locus YLR371W, strain rom2, hits give low values 0.0587 | S. cerevisiae deletion strains, locus YLR384C, strain iki3, hits give low values 0.0582 | S. cerevisiae deletion strains, locus YLR418C, strain cdc73, hits give low values 0.0891 | S. cerevisiae deletion strains, locus YML016C, strain PPZ1, hits give low values 0.0465 | S. cerevisiae deletion strains, locus YML032C, strain rad52, hits give low values 0.0656 | S. cerevisiae deletion strains, locus YML120C, strain ndi1, hits give low values 0.0572 | S. cerevisiae deletion strains, locus YML124C, strain tub3, hits give low values 0.0558 | S. cerevisiae deletion strains, locus YMR058W, strain fet3, hits give low values 0.0565 | S. cerevisiae deletion strains, locus YMR078C, strain ctf18, hits give low values 0.0699 | S. cerevisiae deletion strains, locus YMR125W, strain sto1, hits give low values 0.0708 | S. cerevisiae deletion strains, locus YMR129W, hits give low values 0.0561 | S. cerevisiae deletion strains, locus YMR205C, strain PFK2, hits give low values 0.0823 | S. cerevisiae deletion strains, locus YMR223W, strain ubp8, hits give low values 0.0597 | S. cerevisiae deletion strains, locus YMR231W, strain pep5, hits give low values 0.0664 | S. cerevisiae deletion strains, locus YMR263W, strain SAP30, hits give low values 0.0559 | S. cerevisiae deletion strains, locus YMR307W, strain GAS1, hits give low values 0.0969 | S. cerevisiae deletion strains, locus YNL067W, strain RPL9B, hits give low values 0.0481 | S. cerevisiae deletion strains, locus YNL071W, strain lat1, hits give low values 0.0589 | S. cerevisiae deletion strains, locus YNL128W, strain TEP1, hits give low values 0.0596 | S. cerevisiae deletion strains, locus YNL153C, strain GIM3, hits give low values 0.0483 | S. cerevisiae deletion strains, locus YNL183C, strain NPR1, hits give low values 0.004 | S. cerevisiae deletion strains, locus YNL209W, strain ssb2, hits give low values 0.057 | S. cerevisiae deletion strains, locus YNL233W, strain BNI4, hits give low values 0.0515 | S. cerevisiae deletion strains, locus YNL248C, strain rpa49, hits give low values 0.0737 | S. cerevisiae deletion strains, locus YNL250W, strain rad50, hits give low values 0.0619 | S. cerevisiae deletion strains, locus YNL271C, strain bni1, hits give low values 0.0596 | S. cerevisiae deletion strains, locus YNL298W, strain CLA4, hits give low values 0.0571 | S. cerevisiae deletion strains, locus YNL307C, strain MCK1, hits give low values 0.0641 | S. cerevisiae deletion strains, locus YNL322C, strain KRE1 (second series), hits give low values 0.0632 | S. cerevisiae deletion strains, locus YNL322C, strain KRE1, hits give low values 0.0468 | S. cerevisiae deletion strains, locus YNR049C, strain mso1, hits give low values 0.0543 | S. cerevisiae deletion strains, locus YNR052C, strain pop2, hits give low values 0.061 | S. cerevisiae deletion strains, locus YOL006C, strain TOP1, hits give low values 0.0904 | S. cerevisiae deletion strains, locus YOL012C, strain htz1 0.178 | S. cerevisiae deletion strains, locus YOL147C, strain pex11, hits give low values 0.0589 | S. cerevisiae deletion strains, locus YOR001W, strain rrp6, hits give low values 0.0639 | S. cerevisiae deletion strains, locus YOR061W, strain CKA2, hits give low values 0.0446 | S. cerevisiae deletion strains, locus YOR069W, strain VPS5, hits give low values 0.0457 | S. cerevisiae deletion strains, locus YOR070C, strain gyp1, hits give low values 0.0575 | S. cerevisiae deletion strains, locus YOR080W, strain dia2, hits give low values 0.0641 | S. cerevisiae deletion strains, locus YOR083W, strain WHI5, hits give low values 0.0608 | S. cerevisiae deletion strains, locus YOR106W, strain vam3, hits give low values 0.0597 | S. cerevisiae deletion strains, locus YOR136W, strain idh2, hits give low values 0.0686 | S. cerevisiae deletion strains, locus YOR144C, strain elg1, hits give low values 0.0566 | S. cerevisiae deletion strains, locus YOR184W, strain ser1, hits give low values 0.065 | S. cerevisiae deletion strains, locus YOR231W, strain MKK1, hits give low values 0.125 | S. cerevisiae deletion strains, locus YOR265W, strain rbl2, hits give low values 0.0558 | S. cerevisiae deletion strains, locus YOR270C, strain vph1, hits give low values 0.0908 | S. cerevisiae deletion strains, locus YOR290C, strain snf2, hits give low values 0.0723 | S. cerevisiae deletion strains, locus YOR316C, strain cot1, hits give low values 0.0555 | S. cerevisiae deletion strains, locus YPL051W, strain arl3, hits give low values 0.0607 | S. cerevisiae deletion strains, locus YPL055C, strain LGE1, hits give low values 0.0725 | S. cerevisiae deletion strains, locus YPL078C, strain atp4, hits give low values 0.0632 | S. cerevisiae deletion strains, locus YPL106C, strain sse1, hits give low values 0.0983 | S. cerevisiae deletion strains, locus YPL240C, strain hsp82, hits give low values 0.0533 | S. cerevisiae deletion strains, locus YPL241C, strain CIN2, hits give low values 0.0538 | S. cerevisiae deletion strains, locus YPL256C, strain CLN2, hits give low values 0.135 | S. cerevisiae deletion strains, locus YPR119W, strain clb2, hits give low values 0.0599 | S. cerevisiae deletion strains, locus YPR141C, strain kar3, hits give low values 0.0633 | S. cerevisiae deletion strains, locus YPR163C, strain tif3, hits give low values 0.0679 | S. cerevisiae deletion strains, locus YPR167C, strain met16, hits give low values 0.0597 | S. cerevisiae deletion strains, strain wtn01, hits give low values 0.0565 | S. cerevisiae strains, strain wild type, hits give low values 0.0464
